An excerpt weighted towards active compounds, which were near 4.2% of everything screened.
PfHsp90 set2: growth inhibition of PfHsp90-expressing yeast, primary screen, antimalarial PfHsp90 inhibitor project, S. cerevisiae, BacTiter-Glo luminescence, single point, set 2 | inhibition, % at 9.4 µM | 310,000 tested, 0.32% active | AID 504621, 2011 | BacTiter-Glo ATP, 48 h; yeast lacking PDR1 and PDR3 efflux regulators;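 active = every replicate shows inhibition above about 80%, whatever the replicate mean, limit read from the data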
NALP3 yeast inh: NALP3 inflammasome inhibitors in reconstituted yeast, primary screen, luminescence, uHTS; AID 2825, 2010; 330,000 tested, 0.39% active; inhibition, % at 10 µM; Yeast reconstituted NLRP3/ASC/caspase-1, beta-gal luminescence, 24 h;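 active = inhibition of 50% or more; inactive = inhibition below 50%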
tim10-1 inh: growth inhibitors of tim10-1 mutant yeast, primary screen, luminescence, uHTS; S. cerevisiae tim10-1 ts strain growth, BacTiter-Glo, 24 h; inhibition, % at 20 µM; 330,000 tested, 2.2% active;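 active = inhibition of at least 40%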;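 also: mutant grown at 25 °C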
TIM10 inh: growth inhibitors of isogenic TIM10 control yeast, primary screen, counter-screen for tim10-1 yeast inhibitor project, luminescence, uHTS; AID 463195, 2010; 330,000 tested, 1.4% active; S. cerevisiae TIM10 strain growth, BacTiter-Glo luminescence, 24 h; inhibition, % at 10 µM;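 active = inhibition of 40% or more at the single tested concentration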;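 also: wild-type TIM10 isogenic control strain grown at permissive 25 °C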
NALP1 yeast inh: NALP1 inflammasome inhibitors in reconstituted yeast, colorimetric, S. cerevisiae, triplicate retest; inhibition, % at 10 µM; AID 2071, 2009; 280,000 tested, 0.61% active; S. cerevisiae NALP1/ASC/caspase-1 growth, X-gal OD620, 72 h; in the data active = inhibition mostly above about 24%, no sharp cut-off; inactive = mostly below about 32%
tim23-1 inh: growth inhibitors of tim23-1 mutant yeast, primary screen, luminescence, uHTS | S. cerevisiae tim23-1 growth, BacTiter-Glo luminescence, 24 h | inhibition, % at 20 µM | 330,000 tested, 1.3% active | AID 463212, 2010;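 active = growth inhibition of the mutant yeast at or above 50%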;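 also: temperature-sensitive mutant grown at 25 °C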
Numbers stand for hits; – = inactive; · = not tested or not shown.

SMILES	PfHsp90 set2	NALP3 yeast inh	tim10-1 inh	TIM10 inh	NALP1 yeast inh	tim23-1 inh
CNC(=O)c1ccccc1S(=O)(=O)c1ccccc1C#N	–	–	–	–	28	–
CC1(c2nnc(-c3ccncc3)o2)CC(c2c(Cl)cccc2Cl)=NO1 (stereo not given)	·	–	–	–	–	–
CN(C)CCN(C(=O)c1ccc2ccccc2c1)c1nc2ccc(F)cc2s1	–	–	–	–	–	–
O=C(COC(=O)c1ccc2[nH]c3c(c2c1)CCCC3)Nc1ccccc1	–	–	–	–	–	–
CCCOC(=O)c1ccc(Oc2cn[nH]c2-c2ccc(OCC)cc2O)cc1	98.4	–	–	–	–	–
c1ccc(-c2sc3ccccc3c2-c2ccc(OCCN3CCCCC3)cc2)cc1	–	–	–	–	·	–
CCCCn1c(N)c(N(CC(C)C)C(=O)c2oc3ccc(OCC)cc3c2C)c(=O)[nH]c1=O	–	–	–	–	36.3	–
COc1ccc2[nH]c(C)c(CCNC(=S)Nc3cccc(C)c3)c2c1	–	–	–	–	–	–
Cc1ccc(C)c(N2CCN(C(=O)CCS(=O)(=O)c3ccc4c(c3)oc(=O)n4C)CC2)c1	–	–	–	–	–	–
O=C(Nc1nccs1)c1ccc(CSc2ccccc2)o1	–	–	–	–	–	–
Cc1[nH]cnc1CSCc1ccc(Cl)cc1	–	–	–	–	–	–
CCN(CC)S(=O)(=O)c1cccc(NC(=O)c2ccc(Br)cc2)c1	96	–	–	–	–	–
COc1ccc2sc(-c3ccccc3OC)c(-c3ccc(O)cc3)c2c1	107	–	–	–	·	–
Cc1csc(NC(=O)c2oc3ccccc3c2C)n1	·	–	–	–	·	–
Cc1ccc(C2=NN(CCC#N)C(=O)CO2)cc1	–	–	–	–	–	–
CCCOc1ccc(C(=O)C(CN2CCCC2)c2ccccc2)cc1 (stereo not given)	–	·	·	·	60	·
CS(=O)(=O)c1cnc(-c2cccnc2)nc1N	–	–	–	–	–	–
CN(C)CCN1C(=O)C(=O)/C(=C(/O)c2ccc(OCc3ccccc3)cc2)C1c1ccncc1 (stereo not given)	–	·	·	·	35	·
O=C(NCC1CCCCC1)c1cccc([N+](=O)[O-])c1	–	–	–	–	–	–
COc1ccc(/C=C2\C(=O)ON=C2c2ccccc2)cc1	–	–	–	–	–	–
CSc1ccc(CN2C(=O)NC3(CCCCCCC3)C2=O)cc1	–	–	–	–	–	–
O=C(NN1C(=O)/C(=C\c2ccc(O)c([N+](=O)[O-])c2)SC1=S)c1ccccc1Cl	104.2	–	–	–	–	–
O=C1CC(N2CCC(c3nc4ccccc4[nH]3)CC2)C(=O)N1c1ccccc1F (stereo not given)	–	–	–	–	32	–
O=C(Oc1ccc(Cl)c2cccnc12)c1cccc([N+](=O)[O-])c1	–	–	–	–	58	–
COc1cc(/C=C(/C#N)c2nc3ccccc3[nH]2)ccc1OCc1ccc(C(=O)O)o1	–	–	–	–	–	–
SMILES	PfHsp90 set2	NALP3 yeast inh	tim10-1 inh	TIM10 inh	NALP1 yeast inh	tim23-1 inh
CCc1ccc(/C=N/NC(=O)c2cc(-c3ccccc3OC)nc3ccccc23)s1	–	–	–	–	–	–
CC(=NNc1nc2ccccc2s1)c1ccncn1	–	·	·	·	·	·
CCOc1ccc(-c2cc(NC(=O)Cn3ncc4c3-c3ccccc3OC4)on2)cc1OCC	–	–	–	–	44	–
CCC(C)N(C(=O)COC(=O)Cc1n[nH]c(=O)c2ccccc12)C1CCS(=O)(=O)C1 (stereo not given)	·	–	–	–	26	–
N#Cc1nccnc1S(=O)(=O)c1cccs1	·	–	–	–	23	–
CC1=CCC[C@@H]2[C@@](C)(CC/C(C)=C/C(=O)O)[C@H](C)CC[C@@]12C	–	–	–	–	44	–
CCC1C/C(=C\c2cccnc2)C(=O)/C(=C/c2cccnc2)C1 (stereo not given)	100	·	·	·	76	·
CCN1CCN(c2ncnc3sc(C)c(-c4ccccc4)c23)CC1	–	–	–	–	–	–
C=CCN1C(=O)/C(=C\c2ccc(OC(=O)c3ccco3)c(OC)c2)SC1=S	–	–	–	–	30	–
CC1=NN(c2ccccc2)C(=O)/C1=C/N(C)C	–	–	–	–	–	–
Cc1ccc(S(=O)(=O)N2CCCCC2C(=O)NCc2ccco2)cc1 (stereo not given)	–	–	–	–	–	–
C=CCN1C(=O)/C(=C\c2cccc(OC(=O)c3ccco3)c2)SC1=S	–	–	–	–	–	–
CCc1cccc(NS(=O)(=O)c2ccc3c(c2)NC(=O)CC(=O)N3)c1	–	–	–	–	36	–
O=C(O)c1cccc2c1Cc1cc(Cl)ccc1-2	107	·	·	·	·	·
Nc1nnc(SCC(=O)Nc2cccc3ccccc23)s1	–	–	–	–	–	–
CC(C)Cc1nc(SCC(=O)N2CCCCC2)c2c(=O)n(C)c(=O)n(C)c2n1	–	–	–	–	–	–
O=C(Nc1ncc(Cc2ccc(SC(F)F)cc2)s1)c1ccccc1	–	–	–	–	–	–
O=C(Nc1nnc(-c2cccs2)o1)c1cccc(Oc2ccccc2)c1	–	–	–	–	38	–
O=C1/C(=C\c2ccc(-c3ccccc3[N+](=O)[O-])o2)C(c2ccccc2)=NN1c1ccccc1	·	–	–	–	–	–
O=S(=O)(Cc1cc(N2CCOCC2)nc(-c2ccccn2)n1)c1ccccc1	–	–	–	–	22	–
O=C(NCc1cccs1)c1cccn2c(=O)c3sccc3nc12	–	–	–	–	–	–
Cc1ccccc1N=C(NOCc1ccc(Cl)cc1Cl)c1nonc1N	–	–	–	–	40	–
CCCCN(C)CCNC(=O)c1cn(C)c(=O)c2c1c1ccccc1n2C	–	–	–	–	41.8	–
S=C(NCc1ccccc1)NC1CCSc2ccccc21 (stereo not given)	–	–	–	–	27	–
O=C(CN1CCC(O)(c2ccc3c(c2)OCO3)CC1)N1CCOCC1	·	–	–	–	–	–
O=C(O)CCCCNCc1ccccc1	–	–	–	–	40.5	–
CCCNC(=O)c1oc2ccc3c(c2c1C)C(O)CC(C)(C)O3 (stereo not given)	–	–	–	–	–	–
Cc1[nH]c2c(C)cccc2c1CCNC(=O)c1ccc2c(c1[N+](=O)[O-])C(=O)c1ccccc1C2=O	–	–	–	–	–	–

From PubChem BioAssay
